The subject of assay [1] is Aerobactin synthetase IucA (Klebsiella pneumoniae). Briefly: IucA aerobactin synthetase inhibitors, biochemical, Tocris library, absorbance (AID 1345561; call rule not given here;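 further: 100% = enzyme without compound and 0% = no enzyme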). Conditions: purified IucA enzyme assay, absorbance (OD) read-out; stronger effect = lower value;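 tested at 8 µM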.
The nature of assay [2]: sensitizers of A549 cells to miR-34 induction, primary screen, imaging, A549 dox-inducible miR-34, nuclei and caspase counts (AID 1347080). To be noted: A549 miR-34 inducible, Hoechst nuclei count, 48 h.
Assay [3] is described as follows: viability rescue of complex I mutant cybrids, primary screen, cell-based, galactose medium, ATP luminescence (AID 1645843;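 active means z-score of at least 1.8 in each of two replicates, scored against plate mean and spread of sample wells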;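 further: positive z means more ATP and so rescue of galactose-driven cybrid death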). To be noted: complex I mutant cybrid cells, 72 h, stronger effect = higher value.
The mark [4] stands for this setting: stronger effect = lower value, cell number ratio, induced over uninduced.
[5] abbreviates: measured here: relative caspase fold change +Dox/-Dox.
The mark [6] stands for this setting: measured here: total cells with miR-34 induction, stronger effect = lower value.
The mark [7] stands for this setting: measured here: total cells without miR-34 induction.

Several values for one entry are separate records, joined by “and”; a condition that tells them apart may be missing. Equal entries are not always repeated. Activity calls are given as the source filed them.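 How the source made its calls, unless noted: active means compounds whose cell count with miR-34 switched on is under 0.7 times the count with it off; inactive means the rest.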

For `CCCNC(=O)N1N=C(c2ccc(N)cc2)c2cc3c(cc2C1C)OCO3` (centres undefined), the remaining activity in assay [1] is 101% (inactive). In addition, the results for the fold change in assay [2] (setting [4]) and in assay [2] (setting [5]) were 0.903 (inactive) and 1.06, respectively. The results for the cell count in assay [2] (setting [6]) and in assay [2] (setting [7]) were 8160 and 9040, respectively. Besides, the z-score in assay [3] was 0.065 (inactive).

For the molecule `CCn1c(=O)n(C2=C(CO)CN(CC3CCCCCCC3)CC2)c2ccccc21`, the remaining activity in assay [1] is 102% (inactive). For the same molecule, the fold change in assay [2] (setting [4]) is 0.951 (inactive); in assay [2] (setting [5]) it was 1.46. Moreover, the cell count in assay [2] (setting [6]) came out at 7150; in assay [2] (setting [7]), 7510. For the same molecule, the z-score in assay [3] is -0.665 (inactive).

For `CCOC(=O)C1=C(C)NC(c2ccccc2)=C(C(=O)OCc2ccc([N+](=O)[O-])cc2)C1C#Cc1ccccc1` (centres undefined), the remaining activity in assay [1] is 124% (inactive). The fold change in assay [2] (setting [4]) is 0.924 (inactive); in assay [2] (setting [5]), 0.543. The cell count in assay [2] (setting [6]) was 7910; in assay [2] (setting [7]), 8560. Further, in assay [3], the z-score was 0.3 (inactive).

Consider `CCCCC(=O)NCCc1c(Cc2ccccc2)[nH]c2ccccc12`, for which the remaining activity in assay [1] was 108% (inactive). Also, the fold change is 0.933 (inactive) in assay [2] (setting [4]) and 0.702 in assay [2] (setting [5]). Moreover, the cell count came to 6310 in assay [2] (setting [6]) and 6770 in assay [2] (setting [7]). In assay [3], the z-score was 0.26 (inactive).

Turning to `N#CC(Cc1ccc(O)cc1)c1ccc(O)cc1` (centres undefined), in assay [1], the remaining activity is 90.6% (inactive). In addition, the fold change in assay [2] (setting [4]) was 0.917 (inactive) and 0.865 (inactive); in assay [2] (setting [5]), 0.401 and 1.73. The cell count in assay [2] (setting [6]) is 5410 and 8710; in assay [2] (setting [7]), 5900 and 10100. Besides, the z-score in assay [3] is 2.66 (active).

Regarding `OC[C@H]1NC[C@@H](O)[C@@H](O)[C@@H]1O`, in assay [1], the remaining activity was 123% (inactive). Moreover, the fold change in assay [2] (setting [4]) was 0.958 (inactive) and 0.973 (inactive); in assay [2] (setting [5]) it was 0.787 and 0.709. Besides, the cell count was 4950 and 9630 in assay [2] (setting [6]); 5160 and 9890 in assay [2] (setting [7]). Also, the z-score in assay [3] is -0.17 (inactive).

Consider `CC1(C)CC(=O)C(C2C3=C(CC(C)(C)CC3=O)Oc3ccccc32)C(=O)C1` (centres undefined), for which the remaining activity in assay [1] was 120% (inactive). Further, the fold change is 0.884 (inactive) in assay [2] (setting [4]) and 0.511 in assay [2] (setting [5]). Also, the cell count in assay [2] (setting [6]) stood at 9160; in assay [2] (setting [7]), 10400. Moreover, in assay [3], the z-score was -0.35 (inactive).

Regarding `N[C@@H](CC(=O)Nc1ccc(Oc2cc(F)c(F)cc2Br)cc1)C(=O)O`, the remaining activity in assay [1] was 98.2% (inactive). The values for the fold change in assay [2] (setting [4]) and in assay [2] (setting [5]) were 0.952 (inactive) and 1.1, respectively. In addition, the cell count in assay [2] (setting [6]) is 7870; in assay [2] (setting [7]) it was 8270. In addition, the z-score in assay [3] is 0.265 (inactive).

As to `O=C1C(c2ccccn2)=[N+]([O-])c2ccccc21`, in assay [1], the remaining activity was 123% (inactive). Moreover, the fold change is 0.941 (inactive) in assay [2] (setting [4]) and 0.616 in assay [2] (setting [5]). The cell count was found to be 8260 in assay [2] (setting [6]) and 8780 in assay [2] (setting [7]). Besides, in assay [3], the z-score is -0.62 (inactive).

With `COc1cc(/C=C/c2ccc(OC)cc2OC)cc(OC)c1`, in assay [1], the remaining activity is 117% (inactive). For the same molecule, the fold change was 0.956 (inactive) and 0.973 (inactive) in assay [2] (setting [4]); 1.53 and 0.719 in assay [2] (setting [5]). Also, the cell count in assay [2] (setting [6]) was 1820 and 3000; in assay [2] (setting [7]), 1910 and 3090. The z-score in assay [3] was -0.41 (inactive).

For the molecule `O=C(Cc1ccccc1)Nc1nc2ccc(Cl)cc2c2nc(-c3ccco3)nn12`, the remaining activity in assay [1] is 112% (inactive). For the same molecule, the fold change was 1 (inactive) in assay [2] (setting [4]) and 0.707 in assay [2] (setting [5]). Moreover, the cell count in assay [2] (setting [6]) was 7840; in assay [2] (setting [7]), 7820. In addition, in assay [3], the z-score is 0.635 (inactive).

As to `C[C@H](NC[C@H](O)CP(=O)(O)Cc1ccccc1)c1ccc(Cl)c(Cl)c1`, the remaining activity in assay [1] was 111% (inactive). The results for the fold change in assay [2] (setting [4]) and in assay [2] (setting [5]) were 0.949 (inactive) and 1.04, respectively. Further, the cell count in assay [2] (setting [6]) was found to be 8740; in assay [2] (setting [7]) it was 9210. For the same molecule, the z-score in assay [3] was 0.06 (inactive).

For `CN=C1C=C2C(=NC=NC2=Nc2cccc(Br)c2)C=N1`, in assay [1], the remaining activity was 82.7% (inactive). Also, the fold change was 0.699 (active) in assay [2] (setting [4]) and 1.7 in assay [2] (setting [5]). The cell count in assay [2] (setting [6]) was 942; in assay [2] (setting [7]), 1350. Further, the z-score in assay [3] is -0.675 (inactive).

Turning to `CCCCC#Cc1nc(NC)c2ncn([C@@H]3O[C@H](CO)[C@@H](O)[C@H]3O)c2n1`, the remaining activity in assay [1] was 96.8% (inactive). Also, the fold change in assay [2] (setting [4]) is 0.906 (inactive); in assay [2] (setting [5]), 0.777. For the same molecule, the figures for the cell count in assay [2] (setting [6]) and in assay [2] (setting [7]) were 8810 and 9730, respectively. In addition, the z-score in assay [3] was -0.21 (inactive).

With `N[C@@H](Cn1ccc(=O)n(Cc2ccccc2C(=O)O)c1=O)C(=O)O`, the remaining activity in assay [1] is 102% (inactive). In addition, the figures for the fold change in assay [2] (setting [4]) and in assay [2] (setting [5]) were 0.972 (inactive) and 1.26, respectively. In addition, the figures for the cell count in assay [2] (setting [6]) and in assay [2] (setting [7]) were 8660 and 8900, respectively. In addition, in assay [3], the z-score was 0.025 (inactive).

On to `Cc1nnc(-c2ccc3occ(-c4ccc(S(C)=O)cc4)c3c2)o1` (centres undefined), for which the remaining activity in assay [1] was 113% (inactive). Further, the figures for the fold change in assay [2] (setting [4]) and in assay [2] (setting [5]) were 0.855 (inactive) and 1.35, respectively. The cell count in assay [2] (setting [6]) was determined as 4510; in assay [2] (setting [7]), 5270. The z-score in assay [3] was -0.44 (inactive).

On to `CCOC(=O)c1ncc2[nH]c3cccc(OC(C)C)c3c2c1C`, for which the remaining activity in assay [1] is 96.4% (inactive). Further, the fold change was 0.924 (inactive) in assay [2] (setting [4]) and 0.813 in assay [2] (setting [5]). Further, the cell count in assay [2] (setting [6]) stood at 5120; in assay [2] (setting [7]) it was 5540. For the same molecule, the z-score in assay [3] was -0.64 (inactive).

Regarding `CCCCNC(=O)[C@@H]1Cc2ccccc2N1C(=O)[C@@H](N)CC`, in assay [1], the remaining activity was 110% (inactive). The fold change is 0.978 (inactive) in assay [2] (setting [4]) and 1.76 in assay [2] (setting [5]). In addition, the cell count amounted to 9030 in assay [2] (setting [6]) and 9230 in assay [2] (setting [7]). In assay [3], the z-score is 0.245 (inactive).

As to `Nc1nc2c(ccc3ccccc32)s1`, the remaining activity in assay [1] was 121% (inactive). Further, the fold change in assay [2] (setting [4]) is 0.908 (inactive); in assay [2] (setting [5]), 1.66. In addition, the cell count in assay [2] (setting [6]) came to 8670; in assay [2] (setting [7]), 9550. The z-score in assay [3] was 0.415 (inactive).

Turning to `CCCCCS(=O)(=O)CCCCCCCCCCn1c(-c2ccc(O)cc2)c(C)c2cc(O)ccc21`, the remaining activity in assay [1] was 96.6% (inactive). The values for the fold change in assay [2] (setting [4]) and in assay [2] (setting [5]) were 1.01 (inactive) and 0.732, respectively. Moreover, the cell count in assay [2] (setting [6]) amounted to 1420; in assay [2] (setting [7]), 1410. Moreover, the z-score in assay [3] is -0.685 (inactive).

Regarding `COCCNC(=O)COc1ccc(OCCNC[C@@H](O)COc2ccccc2)cc1`, the remaining activity in assay [1] is 95.4% (inactive). In addition, the fold change in assay [2] (setting [4]) is 0.88 (inactive); in assay [2] (setting [5]), 0.916. Moreover, the cell count in assay [2] (setting [6]) is 8400; in assay [2] (setting [7]), 9540. Moreover, in assay [3], the z-score is 0.13 (inactive).

Regarding `O=C(NCCCCN1CCN(c2cccc(Cl)c2Cl)CC1)c1ccc2c(c1)Cc1ccccc1-2`, in assay [1], the remaining activity is 111% (inactive). The fold change in assay [2] (setting [4]) was 0.929 (inactive); in assay [2] (setting [5]) it was 1.33. Moreover, the values for the cell count in assay [2] (setting [6]) and in assay [2] (setting [7]) were 8390 and 9030, respectively. For the same molecule, in assay [3], the z-score is -0.17 (inactive).

In the case of `N[C@H](C(=O)O)c1ccc(O)c(C(=O)O)c1`, in assay [1], the remaining activity is 98.7% (inactive). Besides, the fold change in assay [2] (setting [4]) was 0.912 (inactive); in assay [2] (setting [5]) it was 0.711. Also, the cell count in assay [2] (setting [6]) came to 8900; in assay [2] (setting [7]) it was 9760. Besides, in assay [3], the z-score is -0.325 (inactive).

For the molecule `CC(=Nc1ccccc1N)c1c(C)cc(=O)n(O)c1O`, in assay [1], the remaining activity is 117% (inactive). The fold change in assay [2] (setting [4]) is 1.16 (inactive); in assay [2] (setting [5]) it was 0.955. Besides, the cell count in assay [2] (setting [6]) was 3450; in assay [2] (setting [7]), 2970. Moreover, the z-score in assay [3] is -0.105 (inactive).

The remaining activity is the signal under treatment as a percentage of the control signal.

The values above are taken from PubChem BioAssay.
